Records with an inconclusive call do not appear. Active and inactive are the calls of the source. Unless noted, how the calls were made is not given here.

A short description of assay [1]: qHTS profiling of the MIPE4 collection as inhibitors of Plasmodium falciparum (3D7) proliferation (AID 743344).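 Further: scaled between DMSO vehicle wells and 0.29 µM artemisinin as full inhibition.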 As to conditions: P. falciparum 3D7 in erythrocytes, SYBR Green DNA fluorescence, 72 h; at 28.5 µM unless noted. In short, it runs like this:
(§1)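 Parasite DNA was quantified by SYBR Green I fluorescence (ex 485, em 535 nm) after overnight lysis in saponin/Triton buffer at room temperature. Cultures at 0.3% parasitemia and 2.5% hematocrit were first exposed to compound for 72 h at 37 C; signals were normalised to artemisinin (0.29 uM) and vehicle wells.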
In general terms: Quantitative high-throughput screening tests each substance at several concentrations.

Assay [2] can be described thus: qHTS profiling of the MIPE4 collection as inhibitors of Plasmodium falciparum (DD2) proliferation (Rep 2) (AID 743346). The conditions noted are these: P. falciparum Dd2 in erythrocytes, SYBR Green DNA, 72 h; at 28.5 µM unless noted. In short, it runs like this:
as §1

The nature of assay [3]: qHTS profiling of the MIPE4 collection as inhibitors of Plasmodium falciparum (HB3) proliferation (AID 743347).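 Further: plate controls were DMSO vehicle wells for no effect and artemisinin wells for full effect.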 The conditions noted are these: P. falciparum HB3 in erythrocytes, SYBR Green DNA, 72 h; at 28.5 µM unless noted. Put shortly:
as §1

The nature of assay [4]: High-throughput drug toxicity screening in the BPDCN cell line Gen2.2 (AID 1224824).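 Further: cells exposed to compounds for 48 h before reading.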 The conditions noted are these: Gen2.2 BPDCN cells; at 45.8 µM (top of the series) unless noted. In short, it runs like this: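 Gen2.2 cells, 500 per well in phenol red-free RPMI with 10% FBS, exposed to compounds 48 h at 37 C, 5% CO2; viability by CellTiter-Glo luminescence. Percent activity scaled to DMSO (100%) and 9.2 uM bortezomib final (0%).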

Assay [5] can be described thus: High-throughput drug toxicity screening in the BPDCN cell line Cal-1 (AID 1224825). As to conditions: Cal-1 BPDCN cell viability, qHTS; at 45.8 µM (top of the series) unless noted. Put shortly: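 CellTiter-Glo luminescence after 48 h compound exposure; percent activity scaled with DMSO as 100% and bortezomib (9.2 uM final) as 0%. Cal-1 cells seeded at 500/well in RPMI, 10% FBS, no phenol red.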

Assay [6] can be described thus: qHTS assay for measurement of the activity of small molecule inhibitors on Zika virus induced Caspase-3 activity in human iPSC derived neural progenitor cells (hNPCs) (AID 1224857; active means well fitted curve in the direction sought with a large enough effect; an effect the other way counts as inactive or inconclusive; further: nearly all actives have a fitted effect of over 65% in size; further: potency means the concentration at half of the fitted maximal effect). Put shortly: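 Values are percent inhibition of virus-induced caspase-3/7 signal, scaled between uninfected cells and ZIKV-infected cells. Infection used 2 FFU/cell for 6 h after 1 h compound exposure.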

Assay [7] is described as follows: qHTS assay for measurement of the activity of small molecule inhibitors on Zika virus induced Caspase-3 activity in human astrocytoma cells (AID 1224859; active means well fitted curve in the direction sought with a large enough effect; an effect the other way counts as inactive or inconclusive;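 further: plate controls were ZIKV-infected untreated cells for no effect and uninfected cells for full effect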). Put shortly:
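Compound added 1 h pre-infection; ZIKV 2 FFU/cell on SNB-19 cells, 6 h, 37 C/5% CO2. Caspase-Glo 3/7 luminescence; values as % inhibition of ZIKV-induced caspase activity.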

Assay [8] is described as follows: qHTS Screen of the MIPE 4.0 Collection Against Ewings Sarcoma (TC71) (AID 1259253; active means well fitted curve in the direction sought with a large enough effect; an effect the other way counts as inactive or inconclusive; further: nearly all actives have a fitted effect of over 40% in size; further: potency means the concentration at half of the fitted maximal effect). Put shortly:
(§2)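 Dose series incubated 48 h with cells in RPMI plus 5% FBS, glutamine and penicillin/streptomycin; cell viability then quantified via CellTiter-Glo.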

Assay [9] is described as follows: qHTS profiling for inhibitors of Plasmodium falciparum (DD2) proliferation (AID 743323). As to conditions: lower = more inhibition; at 28.7 µM (top of the series) unless noted. In short, it runs like this: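 SYBR Green fluorescence (ex 485, em 535 nm) of lysed cultures gives parasite DNA content; wells normalized to artemisinin (0.29 uM) and DMSO controls. Infected red cells: 0.3% parasitemia, 2.5% hematocrit, 72 h, 37 C.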

Assay [10] is described as follows: qHTS profiling for inhibitors of Plasmodium falciparum (HB3) proliferation (AID 743324; active means well fitted curve in the direction sought with a large enough effect; an effect the other way counts as inactive or inconclusive;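 further: 100% = DMSO vehicle wells and 0% = artemisinin-treated control wells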). The conditions noted are these: Plasmodium falciparum HB3 blood-stage proliferation; at 28.7 µM (top of the series) unless noted. Put shortly: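 SYBR Green fluorescence (485 ex/535 em) of lysed cultures, incubated overnight at room temperature in the dark, quantifies parasite DNA. Infected erythrocytes at 0.3% parasitemia and 2.5% hematocrit were exposed 72 h; values normalized to DMSO and 0.29 uM artemisinin controls.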

The nature of assay [11]: qHTS Screen of the MIPE 4.0 Collection Against Ewings Sarcoma (EW8) (AID 1259255; active means well fitted curve in the direction sought with a large enough effect; an effect the other way counts as inactive or inconclusive; further: nearly all actives have a fitted effect of over 35% in size; further: potency means the concentration at half of the fitted maximal effect;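 on viability: 100% = DMSO-treated cells and 0% = medium-only wells without cells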). Put shortly:
as §2

Assay [12] is described as follows: Identifying Small Molecule Inhibitors of Pancreatic Cancer Stem Cells (A2780, Spheroid) (AID 1259357; active means well fitted curve in the direction sought with a large enough effect; an effect the other way counts as inactive or inconclusive;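 further: spheroids pre-formed over 14 days in stem cell medium on hydrogel; compound exposure lasted 48 h before the ATP luminescence read; 100% = DMSO treated cells and 0% = wells without cells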). The conditions noted are these: Potency: A2780 spheroid viability. Put shortly: (§3)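 Endpoint: ATP-based luminescence, 48 h drug exposure. Bortezomib at 9.2 uM final as full-kill control; DMSO vehicle as negative control; activity normalized between vehicle and cell-free wells.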

The nature of assay [13]: Identifying Small Molecule Inhibitors of Pancreatic Cancer Stem Cells (SN12C, Adherent) (AID 1259358; active means well fitted curve in the direction sought with a large enough effect; an effect the other way counts as inactive or inconclusive;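 further: cell survival measured after 48 h of compound exposure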). In short, it runs like this:
as §3

Assay [14] in a line: qHTS profiling of the MIPE4 collection as inhibitors of Plasmodium falciparum (DD2) proliferation (AID 743345). As to conditions: P. falciparum Dd2 in erythrocytes, SYBR Green DNA, 72 h; at 28.5 µM unless noted. In short, it runs like this:
as §1

A short description of assay [15]: qHTS Screen of the MIPE 4.0 Collection Against Ewings Sarcoma (TC32) (AID 1259256; active means well fitted curve in the direction sought with a large enough effect; an effect the other way counts as inactive or inconclusive; further: nearly all actives have a fitted effect of over 45% in size; further: potency means the concentration at half of the fitted maximal effect). Put shortly: as §2

Take `COc1nccc(-c2c(-c3ccc(F)cc3)ncn2C2CCC(O)CC2)n1` (stereo unspecified): in [1], the parasite growth, % of DMSO control is 42.3%. Also, in assay [2], the parasite growth, % of control (lower = inhibition) amounted to 52.5%. Besides, the growth, % of control in [3] came to 28.5%. For the same compound, the cell viability, % of control (lower = more cytotoxic) in assay [4] is 192%. Moreover, in assay [5], the viability (% of control) was 43.4%. In addition, the Potency entry in [6] and in assay [7] was “inactive” throughout. Also, in assay [8], the Potency was 14.8 µM (active).

`CNC(=O)c1cc(COc2nnc(Nc3ccc(Cl)cc3)c3ccoc23)ccn1`: the activity, percent of control in assay [9] stood at 68.5%. The compound also came in with a remaining proliferation (% of control), lower = more inhibition in assay [10] of 28.7%. Also, the parasite growth, % of DMSO control in assay [1] was 40.5%. The compound further gave a parasite growth, % of control (lower = inhibition) in assay [2] of 52.9%. The compound further gave a growth, % of control in [3] of 48.2%. In [4], the cell viability, % of control (lower = more cytotoxic) is 159%. In addition, the viability (% of control) in [5] came out at 92.9%. Besides, the Potency result in assay [6], in assay [7], in assay [8], in assay [11], in [12] and in assay [13] was “inactive” throughout.

For the compound `CON(C)C(=O)N1N=C(c2cc(F)ccc2F)S[C@]1(CCCN)c1ccccc1`, the parasite growth, % of DMSO control in [1] worked out at 13.1%. Further, the parasite growth remaining, % of DMSO control (lower = more inhibition) in [14] is 10.1%. This compound showed a parasite growth, % of control (lower = inhibition) in assay [2] of 18.3%. The same compound returned a growth, % of control in assay [3] of 8.3%. In assay [4], the cell viability, % of control (lower = more cytotoxic) came to 16.8%. Also, in assay [5], the viability (% of control) was determined as 7.01%. The Potency entry in [6], in [7], in assay [8], in assay [11] and in assay [15] was “inactive” in each case.

In turn, `Cc1nc(C(=O)NCC(=O)O)c(O)c2ccc(Oc3ccccc3)cc12` had a parasite growth, % of DMSO control in [1] of 86.9%. Moreover, in assay [14], the parasite growth remaining, % of DMSO control (lower = more inhibition) is 95.5%. The same compound returned a parasite growth, % of control (lower = inhibition) in assay [2] of 67.9%. Further, the growth, % of control in [3] was determined as 69.9%. In addition, the cell viability, % of control (lower = more cytotoxic) in [4] is 54.1%. For the same compound, the viability (% of control) in [5] turned out to be 115%. Also, the Potency entry in [6], in assay [7] and in assay [8] was “inactive” throughout.

For the compound `Cc1ccccc1-n1c(Cn2nc(-c3cccc(O)c3)c3c(N)ncnc32)nc2cccc(C)c2c1=O`, the parasite growth, % of DMSO control in assay [1] stood at 6.67%. The parasite growth remaining, % of DMSO control (lower = more inhibition) in assay [14] worked out at 8.31%. The growth, % of control in [3] turned out to be 9.11%. The cell viability, % of control (lower = more cytotoxic) in assay [4] was found to be 5.88%. Besides, the viability (% of control) in assay [5] was found to be 10.5%. Moreover, the Potency result in assay [6] and in [7] was “inactive” each time. For the same compound, the Potency in assay [8] is 9.35 µM (active); in assay [11], 16.6 µM (active).

As to `CC(C)(OCc1nn(Cc2ccccc2)c2ccccc12)C(=O)O`, the parasite growth, % of DMSO control in assay [1] came to 95.1%. Moreover, the parasite growth remaining, % of DMSO control (lower = more inhibition) in [14] stood at 101%. Also, in assay [3], the growth, % of control amounted to 104%. In addition, in [4], the cell viability, % of control (lower = more cytotoxic) was determined as 148%. In assay [5], the viability (% of control) was 109%. Also, the Potency result in assay [6], in assay [7] and in assay [11] was “inactive” in each case. In addition, the Potency in assay [8] is 7.43 µM (active).

In turn, `CC(C)C[C@H](NC(=O)c1cc2ccccc2s1)C(=O)N1CCN(C(=O)[C@H](CO)NS(=O)(=O)c2ccc(Cl)cc2Cl)CC1` came in with an activity, percent of control in [9] of 27.2%. Moreover, the remaining proliferation (% of control), lower = more inhibition in [10] was found to be 5.88%. In addition, the parasite growth, % of DMSO control in [1] came to 11.1%. Moreover, in [14], the parasite growth remaining, % of DMSO control (lower = more inhibition) worked out at 47.5%. The parasite growth, % of control (lower = inhibition) in assay [2] amounted to 20.2%. Further, in [3], the growth, % of control came to 10.7%. The cell viability, % of control (lower = more cytotoxic) in [4] amounted to 29.4%. Also, the viability (% of control) in assay [5] was 67%. For the same compound, the Potency entry in assay [6] and in assay [7] was “inactive” throughout. In addition, the Potency in assay [8] is 23.5 µM (active); in assay [11], 20.9 µM (active).

In assay [1], `CN(C)S(=O)(=O)c1ccc2c(c1)C(=Cc1cc3c([nH]1)CCCC3)C(=O)N2` showed a parasite growth, % of DMSO control of 22.9%. The parasite growth remaining, % of DMSO control (lower = more inhibition) in assay [14] was determined as 22.5%. The growth, % of control in [3] was 8.5%. The cell viability, % of control (lower = more cytotoxic) in assay [4] was 119%. Besides, the viability (% of control) in assay [5] turned out to be 35.3%. Further, the Potency result in [6] and in assay [7] was “inactive” throughout. Further, the Potency is 9.35 µM (active) in assay [8], 8.33 µM (active) in assay [11] and 3.72 µM (active) in assay [15].

For the compound `CCN1CCC(n2cc(CNc3cc(Cl)c4ncc(C#N)c(Nc5ccc(F)c(Cl)c5)c4c3)nn2)CC1`, in [1], the parasite growth, % of DMSO control stood at 12.9%. In assay [14], the parasite growth remaining, % of DMSO control (lower = more inhibition) was 12.5%. Moreover, in assay [2], the parasite growth, % of control (lower = inhibition) was found to be 12.3%. This compound also yielded a growth, % of control in [3] of 7.52%. In addition, the cell viability, % of control (lower = more cytotoxic) in assay [4] was 35.5%. For the same compound, the viability (% of control) in assay [5] amounted to 36.8%. Further, the Potency in [6], in assay [8] and in [15] was 18.7 µM (active) throughout. Moreover, the Potency entry in [7] is “inactive”.
